# From PubChem BioAssay
# H9c2 protect: protects H9c2 cardiomyocytes from peroxide injury; H2O2 injury protection, ATPLite, 2 h; protection from H2O2 cell death, % at 20 µM; 360,000 tested, 0.63% active; AID 588492;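 active = compounds giving at least 50% protection of heart cells from peroxide-induced death in the single-dose screen, raw or plate-pattern-corrected value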;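 note: 0% = DMSO wells with peroxide and 100% = DMSO wells without peroxide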
# beta cell repl: MIN6 beta-cell proliferation induction. 330,000 tested, 0.29% active. MIN6 cells proliferation, ATPlite luminescence, 48 h; cells starved in 0.2% serum; 100% = growth in 10% serum. proliferation, % at 10 µM;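 active = compounds whose signal lies at least 3.5 SD above the mean of all wells on their plate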;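 note: 0% = DMSO-treated cells in low-serum medium and 100% = 10% serum control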
# aDG glyco act: increases alpha dystroglycan glycosylation; Pro5-aDG cells, alpha-DG glycosylation AlphaScreen (IIH6); 0% Pro5, 100% B10-LARGE cell signal; activation, % at 10 µM; 360,000 tested, 0.22% active;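 active = activation of at least 8% versus controls, or a plate z-score of at least 8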;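 note: Pro5 are CHO cells carrying HIG-tagged alpha-DG that lacks glycosylation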
# m-calpain inh: inhibitors of pig calpain II; 220,000 tested, 0.37% active; inhibition, % at 16 µM; purified calpain II, fluorogenic peptide substrate, 30 min;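 active = inhibition above about 50%, limit read from the data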
# FAS-TE inh: FAS thioesterase (human) inhibition; inhibition, % at 15 µM; 360,000 tested, 0.67% active; AID 602261; recombinant FAS-TE, OMFH fluorogenic substrate, fluorescence endpoint;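 active = compounds whose normalised, plate-corrected inhibition of enzyme fluorescence in the single-dose primary screen is 50% or more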;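 note: 0% = DMSO with enzyme and 100% = substrate without enzyme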
# H9c2 TAG inh: inhibitors of triacylglycerol accumulation. 230,000 tested, 0.66% active. H9c2 cells, Nile Red lipid (TAG) fluorescence; cells loaded with 200 µM oleic acid. inhibition, % at 12.5 µM;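 active = pattern-corrected inhibition of lipid staining of at least 50% with the nuclear-stain viability signal not falling by more than 50%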;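 note: 0% = DMSO wells and 100% = triacsin C control wells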
# H9c2 TAG conf: confirmation of triacylglycerol accumulation inhibitors; inhibition, % at 12.5 µM; 990 tested, 71% active; H9c2 lipid accumulation, Nile Red fluorescence; cells loaded with 200 µM oleic acid; shares compounds with H9c2 TAG inh;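 active = mean inhibition across replicates of 40% or more; inactive = mean inhibition below 40%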;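 note: plate controls were DMSO only wells for no effect and Triacsin C treated wells for full effect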
# Active calls of the source: *; i = inactive; . = not tested or not shown. Rows were chosen to be rich in hits. Some 2.3% of all compounds tested hit in one or more screens of this group.
SMILES,H9c2 protect,beta cell repl,aDG glyco act,m-calpain inh,FAS-TE inh,H9c2 TAG inh,H9c2 TAG conf
CC1(C(=O)Nc2ccc3c(c2)OCO3)Cc2c(-c3cccc(C(N)=O)c3)ccnc2O1 (centres undefined),26,.,0,.,-7,59*,69*
CSc1ncc(C(=O)Nc2ccc(C(C)=O)cc2)c(C)n1,5,-1,0,.,-6,.,.
CCCCSc1nnc(-c2ccc(NC(=O)CCc3ccccc3)cc2)n1C,3,-2,0,-11,-10,51*,34
CN(C)CCCNC(=O)C[C@H]1C[C@H](C(=O)N2CCCCC2)[C@@]2(CCc3ccccc3)c3[nH]c4cc(-c5ccco5)ccc4c3CCN2C1=O,-32,.,0,.,6,57*,70*
O=C(Nc1ccncc1)C1CCCN(S(=O)(=O)c2cccc3cccnc23)C1 (centres undefined),2,1,0,12,-5,60*,41*
Cc1ccc(C(=O)CSc2nn3c(=O)c(C(C)(C)C)nnc3s2)cc1,2,-3,0,10,-8,.,.
CCN1CCN(C(=O)C2CCN(S(=O)(=O)c3ccc(Br)cc3)CC2)CC1,0,-5,0,.,-1,-10,.
CCOC(=O)c1cc(CC)sc1NC(=O)c1cc(OC)c(OC)c(OC)c1,16,-1,0,-333,18,66*,37
Cc1ccc(C(=O)Nc2cc(C)c(OCC(=O)N3CCOCC3)c(C)c2)cc1,-32,-3,0,-2,-9,63*,42*
CN(C)CCCn1c(=O)n(CCc2ccccc2)c(=O)c2c3c(sc21)CCCCC3,9,-4,0,-8,46,55*,50*
O=C(NCCCCc1ccccc1)c1ccccc1,1,-3,0,31,-4,-14,.
CCCOc1ccc(F)cc1-c1cc(C(=O)NCc2cc(OC)cc(OC)c2)[nH]n1,7,.,0,.,18,54*,50*
Cc1c(/C=N/N=C2\CCC3C4CCc5cc(O)ccc5C4CCC23C)cnn1C (centres undefined),-6,0,1,13,-1,.,.
O=C(NC1CCCCC1)c1ccc(-c2ccccc2F)o1,-12,0,0,.,11,-7,.
Cc1ccc(C(=O)NCCN2C3=NC[C@H](C(C)C)N3C[C@H]2Cc2ccc(O)cc2)cc1Br,11,-8,0,-18,-5,57*,40*
CCCC1NC(=O)c2cc3ccccc3cc2-n2c1nc1ccc(C)cc1c2=O (centres undefined),-12,.,0,.,27,-2,.
CC(C)n1c(=O)c2ccccc2n1C(=O)c1ccccc1,-11,.,0,.,-5,.,.
CC1(C)Cc2cccc(OCC(=O)Nc3ccc(OCC(N)=O)cc3)c2O1,2,-4,0,-10,0,66*,-18
COC(=O)[C@H](CCSC)NC(=O)Cn1cnc2c(SC)nc(N)nc21,13,-2,0,.,-3,2,.
O=C(Nc1cccc(-c2csc(Nc3cccc(C(F)(F)F)c3)n2)c1)c1ccccc1,-13,-9,0,-24,35,38,.
CCCCCOc1ccc(NC(=O)CSc2cccc3cccnc23)cc1,-11,-3,2,-107,22,57*,56*
CCN(CCn1cccn1)Cc1nc(-c2ccccc2)no1,-1,-3,0,-13,-1,1,.
CCC(C)Nc1nc(-c2cccc(OC)c2O)nc2ccccc12 (centres undefined),-40,-2,0,-11,31,57*,44*
COc1ccc([C@H]2CC(=O)C=C(c3ccc(OC)cc3OC)C2)cc1,-4,-6,0,.,22,52*,81*
c1ccc(COc2ncnc3c2ncn3CCCNC2CCN(Cc3ccccc3)CC2)cc1,-24,.,1,.,-8,63*,35
SMILES,H9c2 protect,beta cell repl,aDG glyco act,m-calpain inh,FAS-TE inh,H9c2 TAG inh,H9c2 TAG conf
COC1OCC(O)C(OC(=O)c2ccccc2)C1OC(=O)c1ccccc1 (centres undefined),15,.,0,.,-3,-16,.
Cc1cc(N2CCN(Cc3cn(C)nc3-c3cccc(Cl)c3)CC2)cc(C)n1,1,-4,0,-17,-1,71*,77*
Cc1cc(N2CCN(Cc3cn(C)nc3-c3ccccc3F)CC2)cc(C)n1,6,-1,0,-10,-2,74*,84*
Cc1cc(C)cc(Cn2cc(CN3CC(N4CCN(C)CC4)CS3(=O)=O)nn2)c1 (centres undefined),.,.,0,.,-12,.,.
COc1ccc([C@H]2C[C@H](O)[C@@H](n3cc(-c4ccc(F)cc4)nn3)CN2Cc2cccs2)cc1,-24,.,0,.,33,59*,52*
Clc1cccc(Nc2nc(-c3ccncc3)nc3ccccc23)c1,-12,-4,0,-116,0,67*,52*
CC(C)[C@H](NS(=O)(=O)c1ccccc1)C(=O)OCC(=O)NC(=O)c1cccn1C,2,0,0,6,-1,11,.
CS(=O)(=O)Oc1ccc2c(c1)O/C(=C\C=C\c1ccccc1)C2=O,-9,-4,0,-7,4,54*,3
COc1cc2c(cc1OC)C(=O)N1[C@H]3c4ccccc4OC[C@@H]3[C@H](c3ccccc3)[C@]1(C)C(=O)N2,6,-7,0,.,31,-8,.
FC(F)(F)c1ccccc1-n1c(-c2ccco2)n[nH]c1=S,0,-4,0,.,-8,.,.
CCCCOc1ccc(NC(=O)C(=O)NCCC2=CCCCC2)cc1,6,-5,0,22,-3,64*,8
C[C@H](CO)N1C[C@H](C)[C@@H](CN(C)Cc2ccncc2)Oc2c(NC(=O)C3CCCCC3)cccc2C1=O,15,-3,1,.,-9,2,.
CCC(C)(C)C1CCC2(CC1)NC(=O)N(CC(=O)N1CCN(c3ccccc3OC)CC1)C2=O (centres undefined),-2,.,0,.,6,30,.
Cc1c(C(=O)OCC(C)C)[nH]c2c1C(=O)CC(c1cccs1)C2 (centres undefined),-20,-3,0,-16,-1,64*,50*
CC(C)(C)c1csc(NNC(=O)c2ccc(Br)cc2)n1,55*,-6,0,15,-13,55*,12
